Only some compounds are listed: those with a hit (about 13% of all), similar ones and a draw of the others.
JMJD2E inh: qHTS Assay for Inhibitors of Human Jumonji Domain Containing 2E (JMJD2E) | Potency, µM (titrated, usually from 57.1 µM), for inactives: top-dose activity change, negative = inhibition, actives largely listed as inhibitors | actives 1.6% (n = 230,000) | JMJD2E catalytic domain, FDH-coupled NADH fluorescence (FDH is formaldehyde dehydrogenase);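 also: potency is read from the fitted curve at half-maximal effect; 0% = wells with enzyme and -100% = buffer wells without enzyme; nearly all actives have a fitted effect of over 50% in size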
Target sequence (B2RXH2 1-337 limits assumed): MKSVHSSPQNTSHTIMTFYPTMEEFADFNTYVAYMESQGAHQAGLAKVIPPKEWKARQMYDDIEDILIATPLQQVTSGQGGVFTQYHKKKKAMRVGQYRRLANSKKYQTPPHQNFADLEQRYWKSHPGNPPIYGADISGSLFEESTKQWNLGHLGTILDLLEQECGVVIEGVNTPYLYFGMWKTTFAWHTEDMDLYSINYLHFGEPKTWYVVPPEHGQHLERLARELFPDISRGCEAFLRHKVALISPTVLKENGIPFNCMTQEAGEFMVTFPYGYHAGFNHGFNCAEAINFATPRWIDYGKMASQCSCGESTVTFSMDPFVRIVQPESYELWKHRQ
G9a block: qHTS Assay for Inhibitors of Histone Lysine Methyltransferase G9a; Potency, µM (titrated, usually from 102 µM), without a hit: top-dose activity, negative = inhibition, actives largely listed as inhibitors; G9a H3K9 monomethylation, AlphaScreen, 2 h; actives 8.8% (n = 350,000); Histone-lysine N-methyltransferase EHMT2 (Homo sapiens), Q96KQ7; also: potency is read from the fitted curve at half-maximal effect; % is scaled to controls: 0 for no effect and ±100 for the full control effect; nearly all actives have a fitted effect of over 75% in size
Target sequence (Q96KQ7 913-1193 limits assumed): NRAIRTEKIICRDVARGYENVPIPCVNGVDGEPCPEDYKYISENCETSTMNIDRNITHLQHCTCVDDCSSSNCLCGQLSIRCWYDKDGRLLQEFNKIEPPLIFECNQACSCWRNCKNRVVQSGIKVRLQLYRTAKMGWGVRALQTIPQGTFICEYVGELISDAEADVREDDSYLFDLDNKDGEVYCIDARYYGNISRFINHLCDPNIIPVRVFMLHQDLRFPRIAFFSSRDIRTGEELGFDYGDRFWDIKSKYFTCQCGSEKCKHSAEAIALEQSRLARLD
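Quantitative HTS format: methyltransferase activity on a biotin-tagged H3K9 peptide is measured by AlphaScreen, using a rabbit anti-monomethyl-H3K9 antibody with streptavidin donor and anti-IgG acceptor beads. Final levels are 20 nM enzyme, 500 nM peptide, 20 uM SAM; 2 h RT.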
Sfp PPTase inh: qHTS Assay for Inhibitors of Bacillus subtilis Sfp phosphopantetheinyl transferase (PPTase); 4'-phosphopantetheinyl transferase ffp (Bacillus subtilis), Q9F4F7; Biochemical Sfp PPTase activity, qHTS; Potency, µM, for inactives: largest response in the series, negative = inhibition, actives largely listed as inhibitors; actives 3.5% (n = 310,000);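 also: the enzyme is Sfp with the accession as filed and its product quenches rhodamine fluorescence; potency is read from the fitted curve at half-maximal effect; 0% = enzyme reaction without inhibitor and -100% = no enzyme wells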
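Sfp 15 nM + cpd, 15 min RT; start w/ rhodamine-CoA 5 uM, BHQ-2-YbbR 12.5 uM (final); 50 mM Hepes pH 7.6, 10 mM MgCl2, 0.01% NP-40, 0.01% BSA; read 525/598 nm at 0 and 30 min.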
ALDH1A1 block: qHTS Assay for Inhibitors of Aldehyde Dehydrogenase 1 (ALDH1A1) | actives 7.3% (n = 220,000) | Purified ALDH1A1, NADH fluorescence, propionaldehyde substrate | Potency, µM (highest dose often 75.3 µM), for inactives: top-dose activity, negative = inhibition, actives largely listed as inhibitors; active = well fitted inhibition curve with a large enough effect, not every such curve was filed as active; inconclusive = small, poorly fitted or top-dose-only effect, or another doubt; inactive = no such curve, though single readings can be large or run the other way;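 also: potency is read from the fitted curve at half-maximal effect; plate controls were no enzyme wells and a reference inhibitor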
miR-21 act: qHTS Assay for Modulators of miRNAs and/orActivators of miR-21; Potency, µM (series often up to 38.3 µM), for inactives: top-dose activity change, positive = activation, usual class: activators; 340,000 tested, under 10 active; HeLa miR-21 FLuc reporter, luciferase, 48 h; AID 2288, 2010;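 also: % of control where 0% means no effect; miR-21 action dims this reporter so a rising signal means less miR-21 action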
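HeLa cells endogenously expressing miR-21, stably carrying CMV-driven firefly luciferase with a downstream miR-21 binding site, 2000 cells/well. Titrations up to approximately 40 uM, 48 hours; luciferase luminescence read.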
Lamin A splicing: qHTS Assay for Modulators of Lamin A Splicing; HeLa LMNA splicing GFP/RFP minigene ratio, 48 h; Potency, µM (doses to about 46.1 µM), for inactives: top-dose ratio change, negative = inhibition, hits mostly inhibitors; actives 0.01% (n = 200,000); AID 1487, 2009; active = well fitted inhibition curve with a large enough effect in the signal ratio, with a control signal flat, not every such curve was filed as active; inconclusive = small, poorly fitted or top-dose-only effect, or effect the other way, or a change in a side signal; the % refers to the signal ratio; also: potency is read from the fitted curve at half-maximal effect; % is scaled to controls: 0 for no effect and ±100 for the full control effect
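S3 HeLa stable clones carrying a lamin A-EGFP splicing minigene plus DsRed2 were seeded at 600 cells/well in Opti-MEM with 2% FBS, pin-dosed and incubated 48 h at 37°C. Acumen cytometry (488 nm) gave the GFP/RFP total-intensity ratio.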
Starred values were filed as active, the others as inactive; ? = inconclusive; nt = not tested or not shown; [ ] = remark or other dose. Unless noted, calls follow the shape of the dose curve; as a rule, active = well fitted curve in the direction sought with a large enough effect; inconclusive = small, poorly fitted or top-dose-only effect, or another doubt; inactive = no such curve, though single readings can be large; an effect the other way counts as inactive or inconclusive.

SMILES | JMJD2E inh | G9a block | Sfp PPTase inh | ALDH1A1 block | miR-21 act | Lamin A splicing
COc1ccc(/C([O-])=C(/C(=S)Nc2ccc(C)c(C)c2)n2c[n+](C)c3ccccc32)cc1OC | 8.9% | 44.7µM* | 44.7µM* | ? | -18.4% | -16.6%[46 µM]
CC(=O)n1c2ccccc2c2ccccc21 | 7.0% | 100.4%[59 µM] | 12.0% | 15.6% | -0.3% | 7.4%
CCOc1ccc(CNC(=O)c2ccc3c(c2)N(CC)CCS3)cc1 | nt | 16.6% | 10.6% | nt | -4.5% | nt
O=C1CCCC2=C1C(c1ccc(O)c(O)c1)c1c(ccc3ncccc13)N2 (stereo not given) | 25.1µM* | 3.55µM* | 7.94µM* | ? | -7.4% | -24.9%[46 µM]
O=C(O)Cc1sc(Nc2cccc3ccccc23)nc1-c1ccccc1 | nt | -41.6%[12.7 µM] | nt | nt | nt | nt
CN(C)CCCN1C(=O)c2cccc3c([N+](=O)[O-])ccc(c23)C1=O | -1.6% | ? | -47.8% | ? | ? | ?
CCn1cc(S(=O)(=O)c2ccc(C)cc2C)c(=O)c2cc(F)c(N3CCCCC3)cc21 | nt | -14.7%[59 µM] | nt | nt | -2.8% | -9.2%[46 µM]
CC(C)(/C=N/O)/[N+]([O-])=C/C=[N+](\[O-])C(C)(C)/C=N/O | -2.7% | -0.4% | -2.0% | ? | -0.5% | -0.4%
O=C(CCNc1cccc(F)c1)c1cccc([N+](=O)[O-])c1 | 1.0% | 7.08µM* | 20.1% | 0.631µM* | -0.1% | ?
O=c1c2sc3ccccc3c2n(Cc2ccccc2F)c(=O)n1Cc1ccccc1 | nt | 1.4%[59 µM] | nt | nt | 0.0% | nt
CCc1oc(C(=O)O)cc1COC | -28.0% | 44.7µM* | 7.8% | -7.7% | 2.0% | 6.5%
CCCCS(=O)c1c(O)c2ccccc2[nH]c1=O (stereo not given) | ? | 31.6µM* | -25.4% | -13.0% | -0.7% | -0.8%
Cc1ccc(CNC(=O)CCc2c(C)c3cc4c(C)coc4cc3oc2=O)cc1 | nt | 6.7%[59 µM] | nt | nt | -14.1% | nt
Cc1ccc(C(=O)c2cn(CC(=O)Nc3ccc4c(c3)OCCO4)c3nc(C)ccc3c2=O)cc1 | nt | -34.4%[59 µM] | nt | nt | -23.0% | 13.3%[46 µM]
CCOC(=O)C1=C(O)C(=O)NC(c2ccccc2)=C(OCC)C1 | 2.9% | 44.7µM* | -1.7% | ? | -18.9% | 0.6%
O=C(c1ccco1)N1CCN(C(=O)c2ccc(Cn3cc(Br)cn3)o2)CC1 | -2.5% | 50.1µM* | -0.7% | ? | 0.6% | -0.6%
CCSc1nnc(NC(=O)C(C)C)s1 | -3.9% | 15.1% | 0.0% | -4.9% | -28.8% | 0.3%
CC(C)NC(=O)C1CCN(C(=O)c2cc3sccc3n2Cc2ccc(F)cc2)CC1 | 2.4% | 14.6% | -2.6% | 12.6µM* | 12.5% | 0.1%
COc1ccc(S(=O)(=O)NNC(N)=S)cc1 | -10.5% | 15.8µM* | 28.2µM* | ? | 1.1% | 17.2%[46 µM]
CC1(C)CC(N2CCCC2)=CC(=[N+]2CCCC2)C1 | -9.7% | ? | ? | -5.5% | ? | ?
Cc1nc(N2C(=O)c3oc4ccccc4c(=O)c3C2c2ccccc2F)sc1C (stereo not given) | nt | 15.2%[59 µM] | nt | nt | -13.6% | nt
CC(=O)Nc1ccc(S(=O)(=O)N(C)CC(=O)OCC(=O)N2CCc3ccccc32)cc1 | -8.4% | 50.1µM* | 2.9% | 8.91µM* | -4.3% | -4.1%
COc1ccc(C[C@H]2CN3C(=NC[C@H]3Cc3ccccc3)N2CCNC(=O)CCC2CCCCC2)cc1 | -2.6% | 8.6%[59 µM] | -6.4% | 10µM* | 8.8% | nt
O=C(O)CSc1nnc(Cc2ccccc2)n1-c1ccccc1 | -3.9% | 11.2µM* | 14.0% | ? | -4.5% | -4.0%
Cc1ccc(C)c(S(=O)(=O)Nc2ccc(O)c(C(=O)O)c2)c1 | -9.1% | ? | 13.2% | ? | 3.0% | -7.2%[46 µM]
SMILES | JMJD2E inh | G9a block | Sfp PPTase inh | ALDH1A1 block | miR-21 act | Lamin A splicing
COc1ccc(NC(=O)CN2CCN(CC(=O)Nc3ccc4c(c3)OCO4)CC2)cc1 | -4.6% | 9.4%[12.7 µM] | 13.1% | 6.31µM* | -0.1% | -14.6%
Cc1nnc(Nc2ccccc2)n(N)c1=O | 4.5% | 11.1%[59 µM] | 15.2% | 22.2% | -7.1% | 14.4%
CCc1c(C(C)S(=O)(=O)c2ccc(C)cc2)[nH]c(=O)n1-c1ccc(C)cc1 (stereo not given) | -15.8% | 8.91µM* | 56.2µM* | ? | 1.5% | -19.8%
Cc1nc(NC(=O)c2ccc(Cl)cc2)sc1-c1csc(Nc2cccc(F)c2)n1 | ? | 50.1µM* | 4.5% | ? | -11.7% | 15.6%
CCOC(=O)N1CCN(/[N+]([O-])=N/Oc2ccc([N+](=O)[O-])cc2[N+](=O)[O-])CC1 | nt | 17.8µM* | -28.2% | nt | nt | nt
Cc1ccc(-n2c(Cc3cccn3C)nnc2SCC(=O)Nc2cc(C)on2)cc1 | -0.9% | 23.7%[2.33 µM] | 9.4% | ? | -1.7% | 11.0%
COc1ccc(NC(=O)Cn2c(=O)n(-c3ccc(OC)c(OC)c3)c(=O)c3ccccc32)cc1 | nt | 5.6%[59 µM] | nt | nt | -5.5% | nt
Cc1cccc(Cl)c1OCCCN1CCOCC1 | nt | 10µM* | -24.9% | nt | -11.8% | nt
COC(=O)c1c(C(C)=O)c(C)n(C)c1C | ? | nt | 6.6% | 6.8% | -3.0% | nt
CCOC(=O)c1cnc(-n2nc(C)cc2C)nc1N(C)C | 8.0% | ? | ? | ? | -9.2% | -5.7%
Cc1ccc(C)c(SCC(=O)Nc2cc(C)nn2-c2ccc(F)cc2)c1 | -1.0% | 11.2µM* | 21.7% | -0.6% | -3.6% | -2.1%
O=C(COC(=O)CCC(=O)c1cccs1)NC1CCCCC1 | nt | 7.3%[59 µM] | nt | nt | nt | nt
COC1OC2COC(c3ccccc3)OC2C(O)C1O (stereo not given) | 3.4% | nt | -8.2% | 5.2% | nt | nt
COc1cc(C2C(C(C)=O)=C(C)Nc3ncnn32)ccc1O (stereo not given) | 4.1% | -1.0%[59 µM] | 6.0% | 7.3% | -1.2% | -4.7%
NC(=O)C1CCN(c2nc(-c3ccc4ccccc4c3)cs2)CC1 | nt | -9.9%[12.7 µM] | nt | nt | nt | nt
COC(=O)c1c(NC(=O)CN2CCN(C(=O)c3ccco3)CC2)c2c(C)cccc2n1C | ? | ? | 20µM* | ? | 2.3% | -7.4%
O=C(Nc1cccc(F)c1)c1ccc(-c2ccccc2Cl)o1 | -8.6% | 56.2µM* | 0.5% | -0.4% | -66.2% | ?
N#C/C(=C/c1ccc(N2CCCC2)c([N+](=O)[O-])c1)c1nc2ccccc2[nH]1 | 3.4% | 11.3%[2.33 µM] | -10.4% | ? | -30.5% | ?

Bioassay records deposited in PubChem by National Center for Advancing Translational Sciences (NCATS).
